Screening data as filed in PubChem.
HCMV antiviral = inhibitors of human cytomegalovirus | AID 1259415 | HFF cells, HCMV-luciferase reporter, 72 h; active compounds read low | activity change, negative = inhibition, % at 57.5 µM | 4.5% of 410,000 active; in the data active = activity change below about -60%; inconclusive = no clear call, values can overlap the other calls; inactive = above about -39%
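Two-dose cell screen: HFF monolayers treated with compounds and infected with luciferase-expressing HCMV at 1 PFU/cell, 72 h at 37C, then lysed for luciferase measurement.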
VACV mCherry inh = vaccinia inhibition (mCherry reporter); Vaccinia virus mCherry reporter infection, fluorescence; Potency, µM (titrated, usually from 36.5 µM), without a hit: top-dose activity change, negative = inhibition, usual class: inhibitors; 0.63% of 310,000 active; calls by dose curve; tested in A549 cells; note: potency is the fitted concentration of half-maximal effect; nearly all actives have a fitted effect of over 35% in size
Lassa entry inh = inhibitors of Lassa virus binding or cell entry; Lassa virus pseudotype entry inhibition, cell reporter; Potency, µM (highest dose often 37.9 µM), for the others: top-dose activity change, negative = inhibition, usual class: inhibitors; 1.2% of 300,000 active; AID 540256; calls by dose curve; tested in HEK293 cells; note: potency is the fitted concentration of half-maximal effect; nearly all actives have a fitted effect of over 50% in size
MARV entry inh = Marburg virus entry inhibition; 1.8% of 300,000 active; Marburg virus pseudotyped entry inhibition, cell reporter; Potency, µM (titrated, usually from 37.8 µM), for inactives: top-dose activity change, negative = inhibition, usual class: inhibitors; calls by dose curve; tested in HEK293 cells; note: potency is the fitted concentration of half-maximal effect
HCV inhibitor = HCV inhibition; Huh7.5.1 HCVcc-Cre infection, luciferase reporter, 44 h; Potency, µM (highest dose often 41.8 µM), without a hit: at the top dose activity change, negative = inhibition, usual class: inhibitors; 3.4% of 340,000 active; active = well fitted inhibition curve with a large enough effect; inconclusive = small, poorly fitted or top-dose-only effect, or another doubt; inactive = no such curve, though single readings can be large or run the other way; note: potency is the fitted concentration of half-maximal effect
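Infectious HCVcc-Cre (~0.5 moi) was added to cells just after compound, with cells seeded 4 h earlier at 1,000 per well. Luciferase activity after 44 h culture reported infection; substrate was incubated 15 min at room temperature before reading.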
VACV Venus inh = vaccinia inhibition (Venus reporter). Vaccinia virus Venus reporter expression, fluorescence. Potency, µM (top dose mostly 36.5 µM), without a hit: at the highest dose activity change, negative = inhibition, hits mostly inhibitors. 0.46% of 330,000 active; calls by dose curve; tested in A549 cells; note: potency is the fitted concentration of half-maximal effect; nearly all actives have a fitted effect of over 30% in size
The depositor's hits bear a star; i = inactive; u = inconclusive; x = no result given; ! = repeats disagree; [ ] = another dose, or the depositor's remark. Hits are enriched below; roughly 7.8% of the tested compounds scored in any of these assays. % is set by controls: 0 for no effect and ±100 for the full control effect.

SMILES	HCMV antiviral	VACV mCherry inh	Lassa entry inh	MARV entry inh	HCV inhibitor	VACV Venus inh
C[C@@H]1CN(C2CCN(C(=O)COc3ccccc3)CC2)C[C@H](C)O1	x	x	x	7%	x	x
O=C1C(Cl)=C(Nc2ccc3cn[nH]c3c2)C(=O)c2ccccc21	-100*	u	3.5µM*	u	4µM*	8.9µM*
CCOc1cccc2sc(NC(=O)CCS(=O)(=O)c3ccccc3)nc12	x	u	u	10µM*	22µM*	-28%
CN(C)CCNc1nc(-c2ccco2)c2c(c1C#N)CC(C)(C)OC2	-100*	x	2%	-18%	u	x
C(=C\c1ccccc1)/CN1CCN(c2ncnc3c2oc2ccccc23)CC1	-73*	x	-16%	u	u	x
Cc1sc2ncnc(N3CCC(C(=O)Nc4ccc(C#N)cc4)CC3)c2c1C	-3	-11%	-7%	20%	7%	-3%
CC1(C)CC(=O)C2=C(C1)NC(SCC(=O)Nc1ccccc1)=C(C#N)C2c1ccco1 (stereo not drawn)	u	-13%	u	14µM*	-11%	-11%
COC(=O)c1cc(NCc2c(F)cccc2Cl)ccc1N1CCOCC1	68	x	-35%	5%	u	x
Cc1nn(-c2ccccc2)c2c1cc1c(=O)[nH]c(=O)nc-1n2-c1cccc(C(F)(F)F)c1	-4	-10%	16%[46.1 µM]	6%[46.1 µM]	x	-9%
COc1ccc(N2CCN(C(=O)CCC(=O)N3CCOc4ccc(Cl)cc43)CC2)cc1	-99*	14µM*	x	x	u	u
CCCOc1ccc(NC(=O)CC2C(=O)N(c3cccc(OC)c3)C(=O)N2Cc2cccs2)cc1 (stereo not drawn)	-13	-16%	-14%[46.1 µM]	x	x	-16%
Cc1ccc(CN2C[C@H](Sc3ccccn3)C[C@H]2C(=O)Nc2ccc3sc(C)nc3c2)cc1	x	-8%	x	x	x	-2%
CCOC(=O)N1CCN(S(=O)(=O)c2ccc(C(=O)N(CCN(C)C)c3nc4ccc(Cl)cc4s3)cc2)CC1	-25	x	x	x	u	x
COc1ccc(CN2CC[C@H]3C=CC[C@@H](C(=O)NCc4cccnc4)[C@H]3C2=O)cc1OC	x	i	x	x	x	-4%
O=C(Nc1ccccc1Cc1ccccc1)c1ccccc1NS(=O)(=O)c1ccc(Cl)s1	-104*	u	u	u	u	u
CN(Cc1ccc(F)cc1)C(=O)c1cccc(S(=O)(=O)N2CCN(c3ccccc3)CC2)c1	-27	-26%	u	u	13µM*	-26%
O=C(C[n+]1ccncc1)c1cccc([N+](=O)[O-])c1	x	i	x	x	x	-12%
O=C(Nc1ccc(N2CCCCC2)c(S(=O)(=O)Nc2ccccc2Cl)c1)c1cccnc1	-29	-1%	-23%	u	13µM*	-7%
CCOc1ccc(CNS(=O)(=O)c2c(C(=O)N3CCCCCC3)c(C)n(C)c2C)cc1OC	-12	-10%	-3%[46.1 µM]	x	x	-3%
FC(F)(F)c1ccc(CSc2nccn2-c2ccccc2)cc1	6	-7%	-1%	-19%	2%	-17%
COc1ccc(-c2cccc3c2C2CC3CCN2C(=O)OCc2ccccc2)cc1 (stereo not drawn)	-20	i	x	x	7.9µM*	-10%
COc1ccc(C2c3[nH]c4ccccc4c3C[C@H]3C(=O)N(c4ccccc4C(=O)N4CCC[C@@H]4C(=O)O)C(=O)N23)cc1 (stereo partly drawn)	36	2%	x	x	12%	13%
C[C@H](CO)N1C[C@H](C)[C@@H](CN(C)C(=O)Nc2ccc(C(F)(F)F)cc2)Oc2c(NS(=O)(=O)c3cn(C)cn3)cccc2C1=O	-10	-17%	x	x	2.8µM*	-10%
CN(Cc1cccc2cnccc12)C(=O)c1cc(COc2ccc(F)cc2Cl)on1	0	-12%	u	-33%[46.1 µM]	10µM*	1%
COc1ccc(-c2c(C)nn3c(C(F)(F)F)cc(C)nc23)cc1	-16	-6%	x	x	x	-30%
SMILES	HCMV antiviral	VACV mCherry inh	Lassa entry inh	MARV entry inh	HCV inhibitor	VACV Venus inh
Cc1ccc2oc(=O)n(Cc3ccccc3OC(C)C)c2c1	-19	x	29%	-12%	-1%	x
Cc1ccc(CNc2ncnc3cc(Cl)ccc23)o1	12	x	0%	-7%	11µM*	-33%
COc1ccc(Br)cc1CN(C)CC(=O)Nc1cccc(S(=O)(=O)N2CCCC2)c1	u	u	u	u	8.9µM*	-20%
COc1ccc2nc(NC(=S)N(C)C)sc2c1	u	u	u	10µM*	u	-26%
O=C(NCc1ccc2c(c1)OCO2)c1ccc(Cl)nc1	-29	1%	0%	14%[46.1 µM]	7%	4%
COC(=O)c1ccc(C(=O)Nc2ccc(F)cc2)cc1	21	-16%	x	x	7.1µM*	-9%
c1ccc2c(-c3ccc(OCCN4CCCCC4)cc3)c(-c3ccsc3)sc2c1	-23	u	x	x	u	-29%
Cc1[nH]c2ccccc2c1SCC(=O)NC1CCCCC1	-64*	-2%	x	x	u	-10%
COc1ccc(CCNC(=O)Cn2nnc(-c3ccc(Cl)cc3)n2)cc1OC	-2	-7%	-10%[46.1 µM]	x	x	-7%
Cc1cc([N+](=O)[O-])ccc1NC(=O)Nc1ccccc1F	-61*	-17%	20%[46.1 µM]	0%[46.1 µM]	u	-12%
CCCOc1ccc(-c2nc3c(c(=O)[nH]c(=O)n3Cc3ccccc3)n2CCO)cc1OCC	55	i	u	u	u	-15%
O=c1c2ccccc2nnn1CSc1nnc(COc2ccc(Cl)cc2)n1Cc1ccco1	-60*	x	-21%	-1%	u	x
CN(C)CCNC(=O)c1sc2cccc(F)c2c1Cl	55	-17%	u	u	-8%	-12%
Cc1nn2c(=O)cc(COC(=O)c3cccc(NC(=O)c4ccc(F)cc4)c3)nc2s1	-25	-13%	u	x	x	-16%
COc1ccc2c(c1)OC[C@H]1[C@H]2N2C(=O)c3cc(OC)c(OC)cc3NC(=O)[C@@]2(C)[C@H]1c1ccccc1	-15	u	x	x	7.1µM*	u
O=C(CC1(O)C(=O)N(CCc2ccccc2)c2ccc(Br)cc21)c1ccccc1 (stereo not drawn)	-28	-1%	-17%[46.1 µM]	u	x	-16%
CC(=O)c1cccc(NC(=O)NCCc2c[nH]c3ccccc23)c1	-82*	i[7.34 µM]	0%	-3%[46.1 µM]	-5%	3%[7.34 µM]
COC(=O)c1ccccc1NC(=O)Cn1c(=O)n(-c2cccc(OC)c2)c(=O)c2c(C)c(C(=O)N(C)C)sc21	95	-25%	1%[46.1 µM]	x	x	-27%
Clc1ccc(Cn2c(CN3CCCC3)nc3ccccc32)cc1	x	x	u	3.2µM*!	-7%[8.37 µM]	x
Cc1ccc(C)c(N2CCN(C(=O)c3cc4c(=O)n(Cc5ccco5)ccc4nc3C)CC2)c1	-39	-21%	-14%[46.1 µM]	x	x	-16%
